Source: PubChem
Tb PFK block: inhibitors of T. brucei phosphofructokinase; O15648; T. brucei PFK, ADP-Glo luminescence; Potency, µM (titrated, usually from 57.5 µM), inactives show at the top dose activity, negative = inhibition, most hits filed as inhibitors; 330,000 compounds, 0.17% hits;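 further: potency means the concentration at half of the fitted maximal effect; 0% = uninhibited 1x PFK enzyme wells and -100% = no-enzyme wells; nearly all actives have a fitted effect of over 60% in size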
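Activity is normalized to no-enzyme wells (full inhibition) and 1.25 nM enzyme wells (no inhibition). Reaction: 0.5 mM F6P, 0.1 mM ATP, 45 min RT, ADP-Glo luminescence; concentration-response curves fitted and classed by quality.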
RGS12 GoLoco inh-1: blocks human Gai1 binding to RGS12 GoLoco peptide, red readout; Gai1:RGS12 GoLoco peptide FP, rhodamine, 10 min; Potency, µM (titrated, usually from 61.6 µM), for inactives: top-dose activity, negative = inhibition, usual class: inhibitors; 230,000 compounds, 0.44% hits; active means well fitted inhibition curve with a large enough effect, not every such curve was filed as active; inactive means no such curve, though single readings can be large or run the other way; further: potency means the concentration at half of the fitted maximal effect; on the % scale 0 is the no-effect control and ±100 the full control effect; nearly all actives have a fitted effect of over 30% in size
Menin-MLL TR inh: displaces Texas Red mutant MLL peptide from human menin; Menin + Texas Red MLL mutant peptide, fluorescence polarization; Potency, µM (highest dose often 61.6 µM), without a hit: at the highest dose FP activity change, negative = inhibition, usual class: inhibitors; 270,000 compounds, 0.23% hits; O00255; active means well fitted inhibition curve with a large enough effect in the polarisation, with a control signal flat, not every such curve was filed as active; inconclusive means small, poorly fitted or top-dose-only effect, or effect the other way, or a change in a side signal; inactive means no such curve, though single readings can be large or run the other way; the % refers to the polarisation; further: potency means the concentration at half of the fitted maximal effect; % of control where 0% means no effect
Menin-MLL FL inh: menin-MLL binding inhibition, fluorescein peptide | Fluorescence polarization, fluorescein-MLL peptide displacement from menin | FP activity change, % at 61.4 µM | 290,000 tested, under 10 active; active means well fitted curve in the direction sought with a large enough effect in the polarisation, not every such curve was filed as active; inconclusive means small, poorly fitted or top-dose-only effect, or effect the other way, or a change in a side signal; inactive means no such curve, though single readings can be large or run the other way; the % refers to the polarisation; further: % of control where 0% means no effect
MLL CXXC-DNA inh: blocks binding of human MLL CXXC domain to DNA; Q03164; MLL-CXXC / FITC-HOXA9 DNA fluorescence polarization; Potency, µM (highest dose often 115 µM), for inactives: top-dose activity change, negative = inhibition, hits mostly inhibitors; 290,000 compounds, 0.037% hits; AID 2662; active means well fitted inhibition curve with a large enough effect in the polarisation, with a control signal flat, not every such curve was filed as active; inconclusive means small, poorly fitted or top-dose-only effect, or effect the other way, or a change in a side signal; inactive means no such curve, though single readings can be large or run the other way; the % refers to the polarisation; further: potency means the concentration at half of the fitted maximal effect
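Purified MLL-CXXC (added from a 7 uM solution) was preincubated 5 min at ambient with pinned compounds in 50 mM Tris-HCl pH 7.5, 50 mM NaCl, 1 mM DTT, 0.05% BSA. Fluorescein-labeled HOX-A9 DNA (50 nM solution) followed, 30 min, then polarization read.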
RGS12 GoLoco inh-2: disrupts Gai1 binding to human RGS12 GoLoco peptide; Potency, µM (titrated, usually from 57.1 µM), for the others: at the highest dose activity, negative = inhibition, hits mostly inhibitors; 110 compounds, 50% hits; AID 2390; Gai1/rhodamine-RGS12 GoLoco peptide fluorescence polarization; shares compounds with RGS12 GoLoco inh-1
Numbers without * were called inactive; ? = inconclusive; . = not tested or not shown; ! = not active in a repeat; [ ] = remark or other dose. Only some compounds are listed: those with a hit (about 0.43% of all), similar ones and a draw of the others. Unless noted, the call rests on the fitted dose curve; in most records, active means well fitted curve in the direction sought with a large enough effect; inconclusive means small, poorly fitted or top-dose-only effect, or another doubt; inactive means no such curve, though single readings can be large; an effect the other way counts as inactive or inconclusive.

SMILES	Tb PFK block	RGS12 GoLoco inh-1	Menin-MLL TR inh	Menin-MLL FL inh	MLL CXXC-DNA inh	RGS12 GoLoco inh-2
O=C(O)COc1ccc(OCCNC[C@H](O)COc2ccccc2)cc1	.	-1%	.	.	.	.
NCCCC[C@H](N)C(=O)N[C@@H](CCCN=C(N)N)C(=O)N1CCC[C@H]1C(=O)N1CCC[C@H]1C(=O)NCC(=O)N[C@@H](Cc1ccccc1)C(=O)N[C@@H](CO)C(=O)N1CCC[C@H]1C(=O)N[C@@H](Cc1ccccc1)C(=O)O	.	.	10%	1	.	.
COC(=O)C[C@H]1c2ccccc2[C@H]2C(=C[C@@H](C)[C@H]3C(=O)N(O)C(=O)[C@H]32)N1C(=O)OC	.	-3%[14.2 µM]	-18%[11.7 µM]	4[11.7 µM]	.	.
O=C1c2cccc3c([N+](=O)[O-])ccc(c23)C(=O)N1c1ccccn1	1%	28µM*	?	?	4%	-5%
COc1ccccc1N1C(=O)C=C(Sc2nc(C)cc(C)n2)C1=O	0%	1.4µM*	.	1	-3%	?
COC(=O)C1=C(C(=O)OC)[C@@H]2N(Cc3ccccc3)c3ccccc3[C@@]23C[C@@H](C(=O)OC)N(S(=O)(=O)c2ccc(C)cc2)C3=N1	.	2%[14.2 µM]	-8%[11.7 µM]	3[11.7 µM]	.	.
COc1cc(OC)c(C2CC(=O)N3CN(c4ccc(C)cc4)CSC3=C2C#N)cc1OC (configuration not stated)	-12%	8.9µM*	13%	4	3%	?
CN1CCc2c(sc3c2C(=O)NC(c2ccccc2)N3)C1 (configuration not stated)	4%	25%	?	?	-18%	.
COC(=O)c1ccc(NC(=O)CSc2ccccn2)cc1	-2%	13µM*	-2%	2	2%	?
Cc1nc(-c2ccc(Cl)cc2)oc1COC(C)(C)C(=O)O	.	.	-5%	-3	0%	.
Cc1cc2nc3c(=O)[nH]c(=O)nc-3n(C[C@H](O)[C@H](O)[C@H](O)COP(=O)(O)OP(=O)(O)OC[C@H]3O[C@@H](n4cnc5c(N)ncnc54)[C@H](O)[C@@H]3O)c2cc1C	.	.	2%	?	?	.
CC[C@@]1(O)CC(O)c2c(cc3c(c2O)C(=O)c2c(O)ccc(O)c2C3=O)C1C(=O)OC (some centres not stated)	.	2.8µM*	?	?	.	5µM*
CCC(CO)(C(=O)OC1C[N+]2(C)CCC1CC2)c1ccccc1 (configuration not stated)	-5%	16µM*	-6%	-5	18%	16µM*
CN(C)C1C(=O)C(C(N)=O)=C(O)[C@@]2(O)C(=O)C3=C(O)c4c(O)cccc4[C@@](C)(O)C3[C@H](O)C12 (some centres not stated)	.	-19%	?	?	.	.
Nc1ccc2nonc2c1[N+](=O)[O-]	-4%	14µM*	0%	?	?	.
O=C(c1ccc2c(c1)C(=O)N(CCCO)C2=O)c1ccc2c(c1)C(=O)N(CCCO)C2=O	-1%	8%	-8%	5	-3%	.
COc1ccc2c(c1)c(C(=O)CNc1nc(C)cs1)c(C)n2C	4%	-15%	-14%	3	10%	.
CCOc1ccc(N(CC(=O)N/N=C/c2ccc(OC(C)C)cc2)S(C)(=O)=O)cc1	-1%	10µM*	-15%	0	7%	5%[0.0121 µM]
Cc1cc2nc3c(=O)n(C4CCCCC4)c(=O)[nH]c3nc2cc1N	-5%	-28%	6%	0	0%	?
Cc1n(CC(O)COC2CCCCC2)c2ccccc2[n+]1C (configuration not stated)	-7%	7.1µM*	1%	0	0%	16µM*
COc1c(C2=CC(=O)N(C)C2=O)c2c(n1C)C(=O)c1ccccc1C2=O	.	-14%	-10%	2	.	.
Cc1ccc(NC(=O)CSc2nnc(-c3ccc(S(=O)(=O)N4CCOCC4)cc3)n2C)cc1	-8%	-50%	9%	7	14%	4%
CCCCNc1ccc2c3c(cccc13)C(=O)N(CCCC)C2=O	0%	14µM*	.	?	?	14µM*
Cc1[nH]c2ccccc2c1N=Nc1ccc(F)cc1	-2%	-11%	?	-8	12%	.
Clc1ccc(-c2c[n+](Cc3ccc(Cl)c(Cl)c3)c3n2CCC3)cc1	12µM*	-7%	-14%	5	-3%	.
SMILES	Tb PFK block	RGS12 GoLoco inh-1	Menin-MLL TR inh	Menin-MLL FL inh	MLL CXXC-DNA inh	RGS12 GoLoco inh-2
O=C(COc1ccc(Cl)cc1)N1CCN(Cc2ccc3c(c2)OCO3)CC1	1%	22µM*!	-20%	0	-3%	9%[0.0121 µM]
OC(CNC1CCCC1)COc1c(F)cc(Br)cc1F (configuration not stated)	0%	8%	-5%	4	49%	.
CCOCc1cnc(C)nc1NCC(=O)c1c(C)n(C)c2ccc(OC)cc12	5%	5µM*	-4%	1	-9%	25µM*
COc1ccc(C(=O)C2C3C4COC(O4)C(=O)C3C3C=Cc4ccccc4N32)c(OC)c1 (configuration not stated)	.	95%	?	?	.	.
O=C1c2cccc3c(O)ccc(c23)C(=O)N1Cc1ccccc1	-5%	11µM*	23%	?	?	11µM*
COc1ccc2c(c1OC)C(=O)OC2C1c2cc3c(cc2CCN1C)OCO3 (configuration not stated)	2%	20µM*!	0%	3	12%	1%
Cc1ccc(-c2c[n+](Cc3ccc(Cl)cc3)c3n2CCC3)cc1	?	-5%	.	-5	0%	.
OC(COC1CCCCC1)CN1CCN(c2ccccc2)CC1 (configuration not stated)	-8%	-9%	15%	1	9%	.
Cc1cc2c(s1)c1c(C)nn(Cc3ccccc3F)c(=O)c1n2C	0%	.	.	.	.	.
C[n+]1cc2c3c(ccc2c2ccc4cc5c(cc4c21)OCO5)OCO3	.	14µM*!	38%	-4	?	25µM*
CCCC[N+]12CCC(CC1)C(C(=O)c1cccs1)C2 (configuration not stated)	1%	6.3µM*	-4%	4	1%	16µM*
O=c1ncccn1[C@@H]1O[C@H](CO)[C@@H](O)[C@H]1O	.	.	6%	-2	.	.
O=C1c2ccc3c4c(ccc(c24)C(=O)N1CCCCO)C(=O)N(CCCCO)C3=O	-2%	25µM*	?	-29	?	11µM*
CCc1n(CC(O)COCc2ccccc2)c2ccccc2[n+]1C (configuration not stated)	-6%	3.2µM*	10%	-5	7%	16µM*
O=C(O)c1cccc(CN2C(=O)c3ccccc3C2=O)c1	0%	.	-1%	-3	?	.
